Screening data as filed in PubChem.
Most compounds without a hit are left out; they make up all but 6.5% or so of the library.
FMDV inh – foot and mouth disease virus antiviral activity. AID 1159524. Potency, µM (doses to about 57.9 µM), inactives show at the highest dose activity change, negative = inhibition, actives largely listed as inhibitors. 1.2% of 410,000 active. FMDV antiviral cell-based qHTS; calls by dose curve; tested in HEK293T cells; note: read-out not given here; potency is the fitted concentration of half-maximal effect; nearly all actives have a fitted effect of over 45% in size
Vaccinia mCherry – inhibitors of vaccinia virus infection (mCherry reporter signal); Vaccinia virus mCherry reporter infection, fluorescence; Potency, µM (highest dose often 36.5 µM), for inactives: top-dose activity change, negative = inhibition, hits mostly inhibitors; 0.63% of 310,000 active; calls by dose curve; tested in A549 cells; note: potency is the fitted concentration of half-maximal effect; nearly all actives have a fitted effect of over 35% in size
MARV entry inh – inhibitors of Marburg virus binding or cell entry. Marburg virus pseudotyped entry inhibition, cell reporter. Potency, µM (top dose mostly 37.8 µM), for the others: at the highest dose activity change, negative = inhibition, actives largely listed as inhibitors. 1.8% of 300,000 active. AID 540276; calls by dose curve; tested in HEK293 cells; note: potency is the fitted concentration of half-maximal effect
VACV Venus inh – vaccinia inhibition (Venus reporter); Vaccinia virus Venus reporter expression, fluorescence; Potency, µM (doses to about 36.5 µM), for inactives: at the highest dose activity change, negative = inhibition, usual class: inhibitors; AID 720580; 0.46% of 330,000 active; calls by dose curve; tested in A549 cells; note: potency is the fitted concentration of half-maximal effect; nearly all actives have a fitted effect of over 30% in size
LASV entry inh – inhibitors of Lassa virus binding or cell entry. Lassa virus pseudotype entry inhibition, cell reporter. Potency, µM (series often up to 37.9 µM), for inactives: top-dose activity change, negative = inhibition, usual class: inhibitors. 1.2% of 300,000 active; calls by dose curve; tested in HEK293 cells; note: potency is the fitted concentration of half-maximal effect; nearly all actives have a fitted effect of over 50% in size
HCMV inh – blocks human cytomegalovirus replication. HFF cells, HCMV-luciferase reporter, 72 h; active compounds read low. activity change, negative = inhibition, % at 57.5 µM. 4.5% of 410,000 active. AID 1259415; in the data active = activity change below about -60%; inconclusive = no clear call, values can overlap the other calls; inactive = above about -39%
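After 16 h attachment at 37C, HFF cells received test compound and HCMV-luciferase (1 PFU/cell); reporter luminescence read 72 h later, data normalized against buffer-only and known inhibitor Salinomycin.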
Active calls of the source: *; i = inactive; ? = inconclusive; . = no result shown; ! = not confirmed by another sample; [ ] = remark or other dose. % is set by controls: 0 for no effect and ±100 for the full control effect.

SMILES	FMDV inh	Vaccinia mCherry	MARV entry inh	VACV Venus inh	LASV entry inh	HCMV inh
Cc1ccc(-n2ncc3c(Nc4ccc5c(c4)OCCO5)ncnc32)cc1Cl	-23%	-20%	.	-28%	17%[46.1 µM]	-24
COc1ccc(-n2nc(C(=O)NCC(=O)Nc3ccccn3)c3ccccc3c2=O)cc1	-1%	.	?	.	-6%	17
CN(C)C(=S)SSC(=S)N(C)C	0%	-26%	.	-11%	.	-99*
COc1ccc(-c2noc(CCC(=O)Nc3ccccc3Cl)n2)cc1OC	-26%	-8%	14%[46.1 µM]	-10%	-3%[46.1 µM]	-17
Cc1ccc(N(C)S(=O)(=O)c2ccc(-c3cnc(C4CC4)o3)cc2)cc1	-9%	?	.	-22%	1.4µM*	?
O=C(c1ccc2oc(CCCc3ccccc3)nc2c1)N1CCCC(CCCO)C1 (stereo not given)	-16%	.	.	.	.	-61*
COc1cc(/C=C/C(=O)c2ccc3c(c2)OCO3)cc(OC)c1OC	22µM*	.	.	.	.	.
CC(C)C[C@H]1CN([C@@H](Cc2ccc(O)cc2)CN2CCC[C@H]2CN2C(=O)C(=O)NC[C@@H]2Cc2ccccc2)C(=O)C(=O)N1CC1CCCCC1	20%	-8%	.	-10%	.	-12
O=C(NC12CC3CC(CC(C3)C1)C2)c1ccc(Br)o1	4%	-7%	2%[46.1 µM]	-7%	?	-36
O=C(Nc1ccc(Br)cc1)c1cccc(OC(=S)N2CCOCC2)c1	?	i	?	-15%	?	-77*
Cn1c(=O)[nH]c(=O)c2c1nc(N1CCNCC1)n2Cc1ccccc1Cl	2%	.	.	.	.	-4
COc1ccc(-c2nc3cnc(OC)nc3n(CCc3ccccc3)c2=O)cc1	-14%	.	.	.	.	.
O=C(OCc1nnc(-c2ccc([N+](=O)[O-])cc2)o1)c1ccc(F)c(S(=O)(=O)N2CCOCC2)c1	-13%	-5%	6%[46.1 µM]	-3%	1%	-67*
COc1ccccc1-c1c(C)[nH]n2c(=O)c(Cc3ccccc3)c(C)nc12	?	.	.	.	.	-6
COc1ccc(NC(=O)CC2C(=O)N(c3cccc(OC)c3)C(=O)N2CCC(C)C)cc1 (stereo not given)	10%	.	-15%	.	-24%	-9
CCCCN(CCCC)c1nc(-c2ccncc2)nc2ccccc12	28µM*	.	.	.	.	-70*
CCN(c1ccc(OC)cc1)S(=O)(=O)c1ccc(-c2ccc(=O)[nH]n2)o1	-26%	.	.	.	.	-64*
CCC(C)(C)n1nnnc1C(c1cc2ccc(OC)cc2[nH]c1=O)N1CCN(C2CCCCC2)CC1 (stereo not given)	-29%	.	13µM*	.	16%	-14
CCNC(=O)CSc1nnc(-c2cccc(S(=O)(=O)N3CCOCC3)c2)o1	-6%	11µM*	19%[46.1 µM]	?	27%	12
CCCC(=O)Nc1ccc(Cl)c(NC(=O)c2cccc(OC)c2)c1	-5%	-13%	0%[46.1 µM]	-16%	?	-79*
CC(=O)Nc1ccc(CN2C(=O)C(C)ON=C2c2ccccc2-c2ccco2)cc1 (stereo not given)	-20%	24%	.	11%	.	37
COc1ccccc1-n1c(SCC(=O)c2ccc(O)cc2O)nc2cc([N+](=O)[O-])ccc21	?	?	2.2µM*	?	4%	134
Cc1ccccc1N=C1NN=C(c2ccccc2F)CS1	-3%	.	15µM*	.	?	52
CC1CCCN(c2ccc(C(=O)NCc3cccs3)cn2)C1 (stereo not given)	.	-5%	12%	-26%	10µM*	-2
CC12CCC3C(CCC4(O)CC(O)CCC34C=O)C1(O)CCC2C1=CC(=O)OC1 (stereo not given)	?	?	0.45µM*	1µM*	0.71µM*	-100*
Cc1c(C(=O)O)oc2c1ccc1ccccc12	-5%	i	0%[46.1 µM]	-7%	-14%	-9
COc1ccc([N+](=O)[O-])cc1N(CC(O)CN(CC(C)C)CC(C)C)S(=O)(=O)c1ccccc1 (stereo not given)	3%	-10%	12µM*	-8%	5%	76
O=C(CSc1nc2c(sc3ccccc32)c(=O)n1CCc1ccccc1)NCc1ccco1	18%	.	?	.	6%	39
CCc1cc(C(=O)N(C)CC(=O)Nc2c(Cl)cccc2Cl)sc1C	-19%	i	?	-11%	8.9µM*	-67*
O=C(Nc1cccc(Cl)c1Cl)c1cc(S(=O)(=O)NCc2ccc3c(c2)OCO3)ccc1F	-3%	-17%	.	-21%	2%[46.1 µM]	0
